Test results reported in PubChem BioAssay AID1578 (Sanford-Burnham Center for Chemical Genomics, 2009).
Among all 290,000 compounds or so, about 3,000 (1%) were called active. Cut-off read from the data, not from the text of the source: active = inhibition mostly above about 36% (no sharp cut-off); inactive = mostly below about 34%. The full list was thinned out, with actives kept by preference.

Assay: inhibition of NOD1-driven NF-kB reporter – cell-based, luminescence, uHTS, primary screen (AID 1578);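 note: HEK-293T reporter cells stimulated with the NOD1 agonist gamma-tri-DAP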
Conditions: NOD1-driven NF-kB luciferase reporter cells, at 4 µM, hits give high values

Row | Compound | inhibition
1 | CCOc1ncccc1C(=O)Nc1cc(S(=O)(=O)N2CCOCC2)ccc1N1CCCC1 | 0.1% (inactive)
2 | CCOC(=O)c1cnc(N2CCN(c3ccccc3)CC2)[nH]c1=O | 1.6% (inactive)
3 | N#CCSc1nc2c(sc(=S)n2Cc2ccco2)c(=O)n1-c1ccc(F)cc1 | 66.5% (active)
4 | CC(C)(C)c1ccc(Oc2ccc(N)cc2)cc1 | 82% (active)
5 | C/C(=N\N=C(/N)SC1CC(=O)N(c2ccccc2)C1=O)c1cccs1 (configuration not stated) | 15.7% (inactive)
6 | CCOC(=O)N/N=C/c1cn(CCCOc2ccccc2)c2ccccc12 | 79.6% (active)
7 | O=c1c2c(nc3cc(-c4ccc(F)cc4)[nH]n13)CCC2 | 62.6% (active)
8 | CCOC(=O)c1ccc(NC(=O)CSc2nc(N)c(NC(=O)c3ccc(Br)o3)c(=O)[nH]2)cc1 | -26.5% (inactive)
9 | CC(C)C(=O)Nc1ccc(C(=O)NCc2cccnc2)cc1 | -35.1% (inactive)
10 | O=C(NCc1nc(-c2ccc(C(F)(F)F)cc2)no1)Nc1cc(Cl)cc(Cl)c1 | 44.1% (active)
11 | O=[N+]([O-])c1ccc(Sc2nnnn2-c2ccccc2)c(Cl)c1 | -1% (inactive)
12 | Cc1ccc(CCNC(=O)C23C[C@H]4C[C@@H](C2)CC(n2nnc(C)n2)(C4)C3)cc1 | -3.3% (inactive)
13 | CC(=O)NC(C)c1ccc(Cl)c(Cl)c1 (configuration not stated) | -19.4% (inactive)
14 | O=C(Cc1ccc(-c2ccccc2)cc1)NNC(=S)NCc1ccco1 | 41.4% (active)
15 | C/C(=N\Nc1ccc(S(=O)(=O)N2CCOCC2)cc1[N+](=O)[O-])C(C)C | -8.2% (inactive)
16 | CC(C)CCNC(=S)Nc1ccc(Br)cc1 | -18.8% (inactive)
17 | Cc1occc1C(=O)O/N=C(\N)c1ccccc1 | -8.7% (inactive)
18 | O=c1c(=Nc2ccccc2O)c(=O)c2ccccc12 | -41.2% (inactive)
19 | O=C1c2[nH]nc(-c3ccccc3O)c2C(c2ccccc2)N1Cc1ccco1 (configuration not stated) | -0.4% (inactive)
20 | CC(C)OC(=O)c1ccc(COC(=O)c2cccc(-c3nnc(-c4ccccc4)o3)c2)cc1 | -13% (inactive)
21 | c1ccn2cc(-c3ccc4c(c3)OCCO4)nc2c1 | 45.8% (active)
22 | CCOc1ccc2nc(SC3CC(=O)N(c4ccc(OC)cc4)C3=O)sc2c1 (configuration not stated) | 15.3% (inactive)
23 | COC(=O)c1c(NC(C)=O)sc(C(=O)N2CCOCC2)c1C | -4.7% (inactive)
24 | O=C(CCCn1cc([N+](=O)[O-])cn1)Nc1cccnc1 | -11.6% (inactive)
25 | COc1ccc(-c2cc(C3CC3)nc3sc(C#N)c(N)c23)cc1 | 7.9% (inactive)

Row | Compound | inhibition
26 | Nc1nnnn1/N=C/c1ccccc1 | -4% (inactive)
27 | Cn1nnnc1SCCNCc1ccncc1 | -3.9% (inactive)
28 | COc1ccc(C(=O)Oc2ccc(N(C)S(=O)(=O)c3ccccc3)cc2)cc1[N+](=O)[O-] | 8.9% (inactive)
29 | O=C(NC1=NCCS1)C12CC3CC(CC(C3)C1)C2 | -23.8% (inactive)
30 | CC(c1ccccc1)N1CCn2c(nc3cc(NC(=O)c4cccs4)ccc32)C1 (configuration not stated) | 0.3% (inactive)
31 | COc1ccc(NCCC(O)c2ccc(Cl)cc2)cc1 (configuration not stated) | -11.5% (inactive)
32 | CN(CCC#N)C(=O)COC(=O)c1ccccc1C(=O)c1ccc(Cl)c([N+](=O)[O-])c1 | 55.1% (active)
33 | COc1ccc2[nH]c3c(c2c1)CCC/C3=N\N | -3.8% (inactive)
34 | C[C@H]1CCC[C@]2(C)C[C@H]3OC(=O)C(CN4CCCCCC4)[C@H]3C=C12 (some centres not stated) | 34% (active)
35 | CC(=O)C(C)n1c(CN2CCN(C(=O)c3ccco3)CC2)nc2c1c(=O)n(C)c(=O)n2C (configuration not stated) | -0.4% (inactive)
36 | CN1CCN(C(=S)SCC(=O)Nc2nc(-c3ccccc3)c(-c3ccccc3)o2)CC1 | -3.5% (inactive)
37 | COc1ccc(-c2cc3nc(C)cc(N)n3n2)cc1 | -3.5% (inactive)
38 | COC(=O)c1ccc(CN2C(=O)C(C)N(C(=O)c3c(F)cccc3F)c3ccccc32)cc1 (configuration not stated) | -2.1% (inactive)
39 | CCS(=O)(=O)c1ccc(OC)c(N=Nc2ccc(O)c3ncccc23)c1 | 24.1% (inactive)
40 | Cc1nnsc1NC(=O)OCc1ccc(C(C)(C)C)cc1 | 58.9% (inactive)
41 | Fc1ccc(-c2noc(-c3ccc4c(c3)CCO4)n2)cc1 | -17.4% (inactive)
42 | CCOC(=O)Cn1nc(-c2ccccc2)c2ccccc2c1=O | -6.3% (inactive)
43 | CCN(CC(=O)Nc1ccccc1Br)C1CCCCC1 | -38.4% (inactive)
44 | COc1cccc2c1C(=O)c1c(O)c3c(c(O)c1C2=O)C[C@@](O)(C(=O)CO)C[C@@H]3O[C@H]1C[C@H](N)[C@H](O)[C@H](C)O1 | 78.6% (active)
45 | Cc1ccc(N(CC(=O)Nc2ccc3c(c2)OCCO3)S(C)(=O)=O)cc1 | -32.2% (inactive)
46 | Cc1cccc(C)c1Nc1nnc(SCC(=O)Nc2cc(S(=O)(=O)N3CCCCC3)ccc2Cl)s1 | 44.5% (inactive)
47 | CCN(CC)CCCN1C=C2C(=O)C(C)(OC(=O)C3CCCC3)C(=O)C=C2C=C1c1ccsc1 (configuration not stated) | -2% (inactive)
48 | O=C(CCS(=O)(=O)c1ccccc1)Nc1ccc2c(c1)OCO2 | -59.3% (inactive)
49 | N#C/C(=C(/O)c1cccc(F)c1)c1nc2ccccc2s1 | 3.7% (inactive)
50 | O=[N+]([O-])c1ccc(N2CCN(Cc3cccc([N+](=O)[O-])c3)CC2)cc1 | 11.9% (inactive)

Row | Compound | inhibition
51 | C=CCc1ccc(O)c(-c2ccc(O)c(CC=C)c2)c1 | -6.9% (inactive)
52 | Cc1cccc(OCC(=O)NNC(=O)CSc2ncc(C#N)c(N)n2)c1 | 98.2% (active)
53 | CC(=O)NC(CC(=O)Oc1ccc(C)cc1Br)c1ccccc1 (configuration not stated) | -28.4% (inactive)
54 | COC(=O)CN1C(=S)N(Cc2ccccc2)C(=O)C1CC(=O)Nc1ccc(Br)cc1 (configuration not stated) | 28.8% (inactive)
55 | O=S1(=O)CCOCCCN1Cc1cccc(C(F)(F)F)c1 | 56.8% (active)
56 | Cc1ccc(C(=O)Nc2cccc(C(=O)O)c2)cc1 | 73.3% (active)
57 | CC1Oc2ccccc2N(CC(=O)NCc2ccc3c(c2)OCO3)C1=O (configuration not stated) | -48.9% (inactive)
58 | O=C(Nc1ccccc1)c1cc2ccccc2c(=O)s1 | 63.7% (active)
59 | Brc1c(CSc2nc3ccccc3o2)nc2ncccn12 | -66.9% (inactive)
60 | COc1ccc(-c2c(-c3cc(OC)c(OC)c(OC)c3)noc2C)cn1 | -8.6% (inactive)
61 | Cc1nn2c3ccccc3n(Cc3ccccc3)c2nc1=O | -20.5% (inactive)
62 | Cc1cc(C)cc(NS(=O)(=O)c2ccc3[nH]cc(C(=O)N4CCc5ccccc54)c(=O)c3c2)c1 | 3.5% (inactive)
63 | Cc1cc(NC(=O)CN(C)CCOc2ccccc2)ccc1Br | 7.6% (inactive)
64 | CCCCCCCSc1nnc(N)s1 | 5.6% (inactive)
65 | Cc1cccc(NC(=S)N/N=C(\c2ccccc2)C(C)C)c1 | -62.9% (inactive)
66 | O=S1(=O)C=C(SCc2cccc(Cl)c2)Nc2ccccc21 | 21.1% (inactive)
67 | COc1ccc(NC(=O)CSc2nc3nc(-c4cccs4)cc(C(F)(F)F)c3c(=O)[nH]2)c(OC)c1 | 31.6% (inactive)
68 | O=C(N/N=C/c1ccc2cccnc2c1)c1nc2ccccc2c(=O)[nH]1 | -15.6% (inactive)
69 | CC(C)CC(COCc1cccc(Cl)c1)N1CCN(C(=O)c2ccc(C(F)(F)F)cc2)CCC1=O (configuration not stated) | -7.1% (inactive)
70 | CC(C)CSC1=NSC2=NC(=O)/C(=C\c3cccs3)C(=N)N12 | 41.8% (inactive)
71 | COC(=O)C(Cc1c[nH]c2ccccc12)NC(=O)CNC(C)=O (configuration not stated) | 6.8% (inactive)
72 | CC(C)(C)c1cc(C(c2cccnc2)N2CCN(CCO)CC2)cc(C(C)(C)C)c1O (configuration not stated) | 67.2% (active)
73 | Cc1ccccc1N1CCN(C2CCCN(C(=O)c3noc4c3CCCC4)C2)CC1 (configuration not stated) | 6.2% (inactive)
74 | C=CCNc1nc(Nc2ccc(OC)cc2)nc(OCC)n1 | -7.5% (inactive)
75 | O=C(NCc1ccccc1)C1=C[C@@H](c2csc3ccccc23)C[C@@H](OCc2ccc(CO)cc2)O1 | 43.8% (active)

Row | Compound | inhibition
76 | COc1ccc(-c2csc(N3CCC(c4ccccc4)C3)n2)cc1 (configuration not stated) | 26.8% (inactive)
77 | COc1ccc(NC(=O)C(=O)NCCN2CCN(C(=O)c3ccc(C)cc3)CC2)cc1 | -23% (inactive)
78 | Cc1cc(C)c2c(N)c(C(=O)c3ccc(Cl)cc3Cl)sc2n1 | 81.7% (active)
79 | COc1cc(NC(=O)CN2CCN(c3ccccc3F)CC2)cc(OC)c1 | -13.5% (inactive)
80 | CCc1ccc(NC(=O)CCCN2C(=S)NC(C)(C)CC2C)cc1 (configuration not stated) | -30.4% (inactive)
81 | CC1=CN2C(=N)/C(=C/c3ccc([N+](=O)[O-])o3)C(=O)N=C2S1 | 78.2% (active)
82 | Fc1ccc(-c2cnn3c(-c4cccs4)ccnc23)cc1 | -29% (inactive)
83 | COCCNC(=O)C(c1ccc(OC)cc1)N(Cc1ccco1)C(=O)CCC(=O)Nc1ccccn1 (configuration not stated) | 19.2% (inactive)
84 | O=C(CCCC1=NS(=O)(=O)c2ccccc2N1)Nc1ccccc1 | -7.6% (inactive)
85 | CCOC(=O)C(=Cc1ccc(-n2ccnc2)cc1)C(=O)OCC | 45.8% (active)
86 | CN1C(=O)/C(=C/c2ccc(C(F)(F)F)cc2)Sc2ccc(C(=O)N3CCN(c4ccccn4)CC3)cc21 | 17.8% (inactive)
87 | CC(=O)Nc1cccc(CP(=O)(c2ccccc2)c2ccccc2)c1 | -3.5% (inactive)
88 | Cn1cc(C(=O)NS(=O)(=O)Nc2ccc(Br)cn2)c2ccccc21 | -29% (inactive)
89 | O=C(CCCN1C(=O)/C(=C/c2cccs2)SC1=S)Nc1ccccc1O | -2% (inactive)
90 | Cc1[nH]n2c(=O)cc(C(C)(C)C)nc2c1-c1ccccc1 | 85.3% (active)
91 | COc1cc(/C=N/NC(=O)c2sc(N)c(C#N)c2C)ccc1O | -14.2% (inactive)
92 | CN=C1SC(CC(=O)Nc2ccc(F)cc2F)C(=O)N1/N=C/c1ccc(OC(F)F)c(OC)c1 (configuration not stated) | -35.2% (inactive)
93 | Cc1ccc(NCc2cccnc2)c(Br)c1 | -14.3% (inactive)
94 | COc1cc2c(cc1OC)C(c1ccc(-c3ccccc3Cl)o1)=NCC2 | 75.2% (active)
95 | COc1ccc(CNC(=O)C2(CC(=O)NC(C)(C)C)CCCC2)cc1 | 4.9% (inactive)
96 | COc1ccc(CNC(=O)c2ccc3ccccc3n2)cc1 | -33.9% (inactive)
97 | CN(Cc1ccccc1)c1ncnc2ccc(Br)cc12 | 10.2% (inactive)
